The values below come from PubChem BioAssay.

The source made the active and inactive calls. Unless noted, no rule for the calls is given here.

Assay [1] is described as follows: compounds binding Alexa647 anti-His antibody – biochemical, small-molecule microarray, 635 nm fluorescence, artefact control for SMM control protein annotation, primary screen (AID 1128).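 Also: score merges feature fluorescence with signal-to-noise for each printed compound spot.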 Conditions: higher = more signal.
The test system of assay [2] is Human papillomavirus type 1a E7 protein (residues 1-88). As to the kind of experiment: HPV1a E7 small-molecule binders, primary screen, biochemical, small-molecule microarray, residues 1-88, 635 nm (AID 1129). Conditions: small-molecule microarray binding, fluorescence 635 nm; higher = more signal.
For assay [3], the target named is Focal adhesion kinase 1 (Homo sapiens) (UniProt Q05397). As to the kind of experiment: PTK2 protein binding on printed compound slides – biochemical, small-molecule microarray, 635/667 nm fluorescence, BSA, DTT, primary screen (AID 1130).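 Also: composite of spot emission at 667 nm and signal to noise over triplicate slides.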 The note with it: 635 nm fluorescence, higher = more signal.
Focal adhesion kinase 1 (Homo sapiens), sequence (Q05397 whole entry, looked up): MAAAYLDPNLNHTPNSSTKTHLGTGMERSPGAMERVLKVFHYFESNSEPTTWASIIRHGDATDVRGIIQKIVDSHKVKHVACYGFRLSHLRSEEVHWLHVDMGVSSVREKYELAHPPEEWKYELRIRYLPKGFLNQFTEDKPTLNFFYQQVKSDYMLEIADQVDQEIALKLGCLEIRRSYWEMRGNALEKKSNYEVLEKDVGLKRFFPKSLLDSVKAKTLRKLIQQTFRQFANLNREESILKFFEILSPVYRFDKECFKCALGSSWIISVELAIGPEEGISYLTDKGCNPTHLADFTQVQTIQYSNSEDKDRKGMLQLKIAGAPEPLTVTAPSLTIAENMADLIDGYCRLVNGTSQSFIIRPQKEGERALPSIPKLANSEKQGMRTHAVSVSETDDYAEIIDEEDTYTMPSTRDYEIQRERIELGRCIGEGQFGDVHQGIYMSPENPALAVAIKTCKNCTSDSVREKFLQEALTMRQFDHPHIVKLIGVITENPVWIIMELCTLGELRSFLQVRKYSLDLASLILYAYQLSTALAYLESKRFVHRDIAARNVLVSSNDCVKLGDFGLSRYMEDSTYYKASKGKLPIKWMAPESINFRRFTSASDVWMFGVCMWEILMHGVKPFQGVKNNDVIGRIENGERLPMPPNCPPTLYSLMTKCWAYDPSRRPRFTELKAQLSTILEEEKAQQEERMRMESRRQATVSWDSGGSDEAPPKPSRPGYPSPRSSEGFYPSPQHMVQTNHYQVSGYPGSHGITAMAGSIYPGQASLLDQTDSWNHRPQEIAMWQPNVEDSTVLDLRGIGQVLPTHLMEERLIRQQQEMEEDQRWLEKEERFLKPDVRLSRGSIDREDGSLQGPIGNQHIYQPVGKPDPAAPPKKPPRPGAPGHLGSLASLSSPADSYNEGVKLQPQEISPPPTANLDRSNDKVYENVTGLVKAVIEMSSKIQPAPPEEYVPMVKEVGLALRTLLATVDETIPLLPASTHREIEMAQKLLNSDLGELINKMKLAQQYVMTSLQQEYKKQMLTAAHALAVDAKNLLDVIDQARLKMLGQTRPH
Assay [4] has as its system Fibrinogen (Alexa647-labelled). As to the kind of experiment: Alexa647-fibrinogen binding to printed small molecules – biochemical, small-molecule microarray, 635/667 nm fluorescence, artefact control for SMM control-protein annotation, profiling panel (AID 1131).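 Also: z-score merges 667 nm fluorescence with per-spot signal-to-noise over triplicate slides.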 The note with it: fibrinogen-A647 binding fluorescence, higher = more signal.
For assay [5], the target named is Follistatin (Homo sapiens) (UniProt P19883). As to the kind of experiment: FST protein binding to printed compounds – biochemical, small-molecule microarray, 635/667 nm fluorescence, primary screen (AID 1132). The note with it: 635 nm fluorescence, higher = more signal.
Follistatin (Homo sapiens), sequence (P19883 whole entry, looked up): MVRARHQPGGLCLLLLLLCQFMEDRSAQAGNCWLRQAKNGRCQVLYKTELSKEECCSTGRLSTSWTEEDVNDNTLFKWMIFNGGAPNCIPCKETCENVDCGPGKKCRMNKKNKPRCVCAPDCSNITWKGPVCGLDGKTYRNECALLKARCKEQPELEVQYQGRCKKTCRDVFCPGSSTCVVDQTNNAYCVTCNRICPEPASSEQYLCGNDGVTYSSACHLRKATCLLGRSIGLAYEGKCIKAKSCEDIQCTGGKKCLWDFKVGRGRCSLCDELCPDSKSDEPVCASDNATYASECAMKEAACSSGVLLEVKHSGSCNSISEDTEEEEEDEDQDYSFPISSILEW
Assay [6] concerns the target Fibroblast growth factor 2 (Homo sapiens) (UniProt P09038). The assay can be described thus: basic fibroblast growth factor binding to printed compounds – biochemical, small-molecule microarray, 635/667 nm fluorescence, primary screen (AID 1133). Conditions: FGF2, fluorescence 635/667, higher = more signal.
Assay [7] is described as follows: JC-1 mitochondrial potential readout, lung cancer cells – cell-based, A549, JC-1 fluorescence, basal, 24 h, 100 nL, profiling panel (AID 1138).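 Also: A549 lung adenocarcinoma cells under basal conditions with no added stimulus; test concentration not given here.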 Conditions: higher = more signal.
The subject of assay [8] is Lefty1. As to the kind of experiment: Lefty1 protein binding to printed compounds – biochemical, small-molecule microarray, 635/667 nm fluorescence, primary screen (AID 1139). The note with it: fluorescence 635/667, higher = more signal.
In assay [9] the test system is wheat germ agglutinin (Triticum aestivum), Alexa647-labelled. As to the kind of experiment: Alexa647-WGA lectin binding to printed small molecules – biochemical, small-molecule microarray, 635/667 nm fluorescence, artefact control for SMM control-protein annotation, profiling panel (AID 1140).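 Also: score merges 667 nm feature emission with signal to noise over triplicate slides.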 The note with it: WGA-A647 binding, 635 nm fluorescence, higher = more signal.

Assay [10] deals with Luciferin 4-monooxygenase (Photinus pyralis) (UniProt P08659). The assay can be described thus: inhibition of purified Photinus pyralis luciferase – biochemical, luminescence, purified enzyme, 2006 set, primary screen (AID 1141).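 Also: cell-free assay with purified firefly luciferase at 100 ng per well in PBS; test concentration not given here.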 Conditions: purified firefly luciferase, SteadyGlo luminescence, 30 min; higher = more signal, called active from +8 up or from −8 down.
Luciferin 4-monooxygenase (Photinus pyralis), sequence (P08659 whole entry, looked up): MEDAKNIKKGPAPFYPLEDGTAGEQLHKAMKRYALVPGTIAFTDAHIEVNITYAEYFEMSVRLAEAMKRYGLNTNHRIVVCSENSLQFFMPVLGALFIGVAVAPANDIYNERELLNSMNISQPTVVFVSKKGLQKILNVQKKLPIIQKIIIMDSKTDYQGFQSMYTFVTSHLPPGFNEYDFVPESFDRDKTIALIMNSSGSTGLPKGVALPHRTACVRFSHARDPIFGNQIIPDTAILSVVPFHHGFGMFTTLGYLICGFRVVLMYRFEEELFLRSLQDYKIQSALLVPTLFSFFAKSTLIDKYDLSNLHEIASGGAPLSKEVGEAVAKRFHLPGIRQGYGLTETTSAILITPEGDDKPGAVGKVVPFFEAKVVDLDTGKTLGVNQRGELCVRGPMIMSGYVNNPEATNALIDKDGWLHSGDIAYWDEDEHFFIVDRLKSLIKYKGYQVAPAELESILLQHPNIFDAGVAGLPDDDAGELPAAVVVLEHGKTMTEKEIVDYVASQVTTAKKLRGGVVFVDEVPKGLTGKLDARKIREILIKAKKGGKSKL
The test system of assay [11] is Wnt5a (protein binding on small-molecule microarray). As to the kind of experiment: small molecules binding Wnt5a protein – biophysical, small-molecule microarray, 635/667 nm fluorescence, primary screen (AID 1142).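 Also: fluorescence read at 667 nm with signal to noise per printed feature.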 Conditions: 635 nm fluorescence, higher = more signal.
A short description of assay [12]: ATP-based viability of Huh7 replicon cells – cell-based, CellTiter-Glo luminescence, basal, 48 h, cytotoxicity control for HCV replication inhibitor project, primary screen (AID 1143).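 Also: Huh7 hepatoma cells carrying a hepatitis C replication reporter with no stimulus; test concentration not given here.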 Conditions: higher = more signal, called active from +8 up or from −8 down. A general note: A replicon is a self-replicating genome or part of one, used to study replication in cells.

Assay [13] is described as follows: Pseudomonas biofilm growth suppression – PAO1 strain, BacTiter-Glo luminescence, LB-PBS, primary screen (AID 1144). The note with it: P. aeruginosa PAO1 biofilm, 12 h, higher = more signal.
Assay [14] is described as follows: basal CRE-LacZ reporter activity in PC12 – cell-based, unstimulated, primary screen (AID 1145). Conditions: no forskolin, luminescence, 4.5 h, higher = more signal, called active from +8 up or from −8 down.
The nature of assay [15]: forskolin-driven CRE-LacZ activity in PC12 – cell-based, CRE-LacZ reporter, forskolin-stimulated, primary screen (AID 1146).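 Also: PC12 cells with 6xCRE LacZ reporter stimulated by forskolin 10 µM; beta-galactosidase reporter signal reflecting CREB driven transcription.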 The note with it: luminescence, 4.5 h, higher = more signal, called active from +8 up or from −8 down.
The target of assay [16] is Streptavidin (Streptomyces avidinii) (UniProt P22629). As to the kind of experiment: compounds binding control protein streptavidin – biophysical, small-molecule microarray, 635/667 nm fluorescence, artefact control for SMM compound annotation, primary screen (AID 1147).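 Also: signal reflects streptavidin binding to arrayed compounds as a control protein.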 The note with it: higher = more signal.
Streptavidin (Streptomyces avidinii), sequence (P22629 whole entry, looked up): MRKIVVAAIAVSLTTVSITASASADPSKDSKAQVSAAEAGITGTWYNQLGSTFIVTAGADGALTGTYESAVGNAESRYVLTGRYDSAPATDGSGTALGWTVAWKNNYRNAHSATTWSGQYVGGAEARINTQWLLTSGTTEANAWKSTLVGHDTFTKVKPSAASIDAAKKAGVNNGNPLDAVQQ
The nature of assay [17]: probe aInhba binding on compound microarray – biochemical, small-molecule microarray, 635/667 nm fluorescence, primary screen (AID 1148).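 Also: score merges 667nm spot fluorescence with signal-to-noise for antibody binding to printed compounds.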 The note with it: higher = more signal.
For assay [18], the target named is Torsin-1A (Homo sapiens) (UniProt O14656). The assay can be described thus: TOR1A wild-type binding on microarray – cell lysate, small-molecule microarray, lysate, 635/667 nm, primary screen (AID 1149). Conditions: COS7 hTOR1A-WT lysate, 635 nm fluorescence, higher = more signal.
Torsin-1A (Homo sapiens), sequence (O14656 whole entry, looked up): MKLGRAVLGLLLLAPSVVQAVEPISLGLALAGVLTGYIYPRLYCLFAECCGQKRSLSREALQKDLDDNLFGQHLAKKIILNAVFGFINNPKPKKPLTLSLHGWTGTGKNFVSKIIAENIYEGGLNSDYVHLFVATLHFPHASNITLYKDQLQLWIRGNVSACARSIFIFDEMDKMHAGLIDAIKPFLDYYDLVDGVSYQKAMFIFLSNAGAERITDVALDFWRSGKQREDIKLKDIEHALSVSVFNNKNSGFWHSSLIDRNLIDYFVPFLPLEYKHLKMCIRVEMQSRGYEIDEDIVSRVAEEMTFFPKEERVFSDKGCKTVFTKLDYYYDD
Assay [19] has the same target. The assay can be described thus: torsin A mutant lysate binding on microarrays – cell lysate, small-molecule microarray, COS7 lysate, 635/667 nm fluorescence, primary screen (AID 1150).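 Also: score pools 667 nm emission and signal to noise measuring lysate protein binding.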 Conditions: COS7 hTOR1A mutant lysate, 635 nm fluorescence, higher = more signal.
The subject of assay [20] is Sonic hedgehog protein (Shh). The assay can be described thus: Sonic hedgehog microarray binding compounds – biochemical, small-molecule microarray, 635/667 nm fluorescence, primary screen (AID 1151).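 Also: Shh protein binding to compounds spotted on small-molecule microarray slides; score combines spot fluorescence intensity with signal-to-noise across triplicate slides.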 Conditions: 635 nm fluorescence, higher = more signal.

Fibroblast growth factor 2 (Homo sapiens), sequence (P09038 whole entry, looked up): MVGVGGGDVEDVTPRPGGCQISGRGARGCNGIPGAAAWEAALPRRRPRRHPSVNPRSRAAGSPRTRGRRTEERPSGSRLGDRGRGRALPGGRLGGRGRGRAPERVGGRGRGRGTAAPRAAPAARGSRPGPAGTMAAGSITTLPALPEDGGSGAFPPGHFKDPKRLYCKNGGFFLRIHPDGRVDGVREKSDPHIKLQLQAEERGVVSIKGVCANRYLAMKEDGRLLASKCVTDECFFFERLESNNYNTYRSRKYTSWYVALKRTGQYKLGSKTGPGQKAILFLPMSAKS

In the case of `CCCCN1CC=CC23O[C@@H]4C=CCOC(=O)[C@@H]4[C@H]2C(=O)N(CCCO)[C@@H]3C1=O` (stereo not given in full), the composite z-score is 0.56 in assay [1]; -0.518 in [2]; -0.609 in assay [3]; -1.28 in assay [4]; -1.45 in assay [5]; -0.682 in assay [6]. Besides, the composite z-score in assay [8] is -0.199; in [9] it was -0.929; in assay [11], -0.133; in assay [16] it was -0.808; in assay [17] it was -0.23; in assay [18], 0.222. Further, the composite z-score in assay [19] was -0.107; in assay [20], -0.512. Moreover, the z-score in [7] is -1.08; in assay [10], -0.135 (inactive); in [12] it was -1.98 (inactive); in assay [13] it was -0.766 (inactive); in assay [14], -0.757 (inactive); in assay [15] it was 1.47 (inactive).
In the case of `CN1C(=O)C2C(C1=O)C1C=C(c3ccc(CO)cc3)C2C(c2cccs2)N1Cc1cccc(OC(F)(F)F)c1` (stereo not given), the composite z-score in assay [1] stood at 1.87; in assay [2] it was 1.25; in assay [3], 0.726; in assay [4] it was 1.02; in [5] it was 0.942; in assay [6] it was 0.384. Also, the composite z-score in [8] worked out at 0.733; in assay [9], 0.661; in assay [11], 0.314; in assay [16] it was 0.474; in [17] it was 0.0689; in assay [18], 1.13. Besides, the composite z-score in assay [19] was -0.0742; in assay [20], 0.834. Besides, the z-score was 0.38 in [7]; 0.117 (inactive) in [10]; -3.4 (inactive) in assay [12]; -0.656 (inactive) in assay [13]; -0.336 (inactive) in assay [14]; -1.55 (inactive) in [15].
For the compound `O=C(N1CCCCC1)[C@@]1(Cc2ccccc2)COC(c2ccc(OCCCO)cc2)=N1`, the composite z-score was 1.85 in [1]; 1.2 in assay [2]; 0.195 in [3]; 0.96 in assay [4]; 0.475 in [5]; 1.3 in assay [6]. Further, the composite z-score was -0.211 in assay [8]; 1.12 in assay [9]; 1.03 in [11]; 0.85 in [16]; 0.322 in assay [17]; 0.442 in assay [18]. Besides, the values for the composite z-score in assay [19] and in assay [20] were 0.67 and 0.934, respectively. Further, the z-score in assay [7] was 1.22; in assay [10], -0.117 (inactive); in assay [12], -2.49 (inactive); in assay [13], 0.496 (inactive); in assay [14], -0.128 (inactive); in assay [15], -0.628 (inactive).
For the compound `[N-]=[N+]=Nc1ccccc1C[C@]1(C(=O)NCc2ccccc2)N=C(c2ccc(OCCCO)cc2)O[C@H]1c1ccccc1`, the composite z-score amounted to 1.93 in assay [1]; 1.24 in assay [2]; 0.0541 in assay [3]; 0.998 in assay [4]; 1.13 in assay [5]; 0.0124 in assay [6]. Further, the composite z-score amounted to 0.0213 in assay [8]; 1.12 in [9]; 0.307 in assay [11]; 1.44 in assay [16]; 0.192 in assay [17]; 0.403 in [18]. Also, the composite z-score in assay [19] was 0.687; in [20], -0.312. Besides, the z-score in assay [7] is 0.482; in [10], -1.34 (inactive); in [12], -3.03 (inactive); in assay [13], -0.523 (inactive); in [14], -0.585 (inactive); in [15], 1.15 (inactive).
With `COc1ccc([Si](C)(C)[C@H]2[C@H](CCn3cc([C@H](O)c4ccccc4)nn3)O[C@@]3(C(=O)N(Cc4ccc(N5CCOC5=O)cc4)c4ccccc43)[C@@H]2C)cc1`, the composite z-score is -0.194 in [1]; -0.993 in [2]; -0.775 in assay [3]; -0.231 in assay [4]; -0.988 in assay [5]; -0.785 in [6]. The composite z-score in assay [8] was -0.919; in [9], -0.0383; in assay [11] it was -0.271; in [16], -0.303; in [17] it was -0.208; in assay [18] it was -0.995. Also, the composite z-score in [19] was -1.35; in [20], -0.25. Moreover, the z-score in assay [7] was 1.26; in assay [10], -0.278 (inactive); in assay [12], -1.3 (inactive); in [13], -0.434 (inactive); in assay [14], 0.804 (inactive); in [15], -0.889 (inactive).
